The panel holds about 83,000 compounds, 20% with a hit somewhere; the sample as a whole holds those more often.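 Treatment: one concentration, 48 hours, 96-well format. Scoring: percent growth, with anything below 10 considered active.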 Unmarked numbers belong to inactive results. Active and inactive are the calls of the source.
Tests used:
Experiment in all cases: NCI-60 one-dose screen, 48 h (100 = growth as untreated, 0 = no growth, -100 = all killed)
SK-MEL-2 melanoma = conditions: 10 µM unless noted
EKVX NSCLC = conditions: 10 µM unless noted
SN12C renal = conditions: 10 µM unless noted
UO-31 renal = conditions: 10 µM unless noted
TK-10 renal = conditions: 10 µM unless noted
ACHN renal = conditions: 10 µM unless noted
A498 renal = conditions: 10 µM
HL-60(TB) leukemia = conditions: 10 µM unless noted
CCRF-CEM leukemia = conditions: 10 µM unless noted
MOLT-4 leukemia = conditions: 10 µM unless noted
SR leukemia = conditions: 10 µM unless noted
RPMI-8226 leukemia = conditions: 10 µM unless noted
OVCAR-8 ovarian = conditions: 10 µM unless noted
OVCAR-5 ovarian = conditions: 10 µM unless noted
OVCAR-4 ovarian = conditions: 10 µM unless noted
OVCAR-3 ovarian = conditions: 10 µM unless noted
HS 578T breast = conditions: 10 µM unless noted
SK-OV-3 ovarian = conditions: 10 µM unless noted
IGROV1 ovarian = conditions: 10 µM unless noted

SMILES | growth (SK-MEL-2 melanoma) | growth (EKVX NSCLC) [%] | growth (SN12C renal) | growth (UO-31 renal) | growth (TK-10 renal) [%] | growth (ACHN renal) | growth (A498 renal) | growth (HL-60(TB) leukemia) | growth (CCRF-CEM leukemia) | growth (MOLT-4 leukemia) | growth (SR leukemia) | growth (RPMI-8226 leukemia) | growth (OVCAR-8 ovarian) | growth (OVCAR-5 ovarian) [%] | growth (OVCAR-4 ovarian) [%] | growth (OVCAR-3 ovarian) | growth (HS 578T breast) | growth (SK-OV-3 ovarian) | growth (IGROV1 ovarian)
CN1CCC(c2c[nH]c3ccccc23)C1 (stereo not drawn) | 87.5% | 98.1 | 124% | 69.1% | 154 | 96.2% | 113% | 104% | 98.7% | 105% | 96.6% | 79.7% | 96.4% | 77 | 107 | 103% | 113% |  | 
CC1(C)N=C(N)N=C(N)N1c1ccc(CCC(=O)Nc2ccc(S(=O)(=O)F)cc2)c(Cl)c1 | 48.5% | 55.1 | 28.9% | 93.1% | 42.4 | 47.9% |  | 18.3% | 44.9% | 33% | 6.43% (active) |  | -11.8% (active) | 29 | 52.9 | 58.9% | 59.9% | 64.5% | -43.3% (active)
CCOC(=O)[C@@H](C)C[C@H](Cc1ccccc1)NC(=O)c1csc([C@@H](C[C@H](C(C)C)N(C)C(=O)CNC(=O)[C@H]2CCCCN2C)OC(C)=O)n1 | 28.1% | 34.8 | 36% | 39.7% | 65.7 | 43.7% | -3.32% (active) |  | 5.17% (active) | 19.7% | 7.72% (active) | 15.4% | 9.59% (active) | 32.1 | 46.4 | -17.4% (active) | 3.01% (active) | 21.9% | 33.4%
COC(=O)[C@@H](C)C[C@H](Cc1cn(C)c2ccccc12)NC(=O)c1csc([C@@H](C[C@H](C(C)C)N(C)C(=O)[C@@H](NC(=O)[C@H]2CCCCN2C)C(C)C)OC(C)=O)n1 | 39% | 46.4 | 23.5% | 34.1% | 28.1 | 18.8% | -1.42% (active) | -39.1% (active) | 10.8% | 12.8% | 13.2% |  | 30.1% | 48.7 | 50.5 | -11% (active) | 22.7% | 26.8% | 26.3%
COC(=O)[C@@H](C)C[C@H](Cc1ccc(F)cc1)NC(=O)c1csc([C@@H](C[C@H](C(C)C)N(C)C(=O)[C@@H](NC(=O)[C@H]2CCCCN2C)C(C)C)OC(C)=O)n1 | 37.7% | 48.7 | 26.6% | 47% | 50.2 | 22.1% | -3.94% (active) | -37.5% (active) | 12.3% | 18.3% | 14.9% | 17.4% | 30% | 53.7 | 49.2 |  | 34% | 21.4% | 25.3%
CN(C)C(=O)Oc1ccccc1-c1ccccc1 | 102% | 101 | 102% | 86.3% | 109 | 104% | 115% | 99.7% | 96.9% | 89.9% | 103% |  | 100% | 109 | 128 |  | 113% | 100% | 113%
COC(=O)CCc1c[nH]c2ccc(N(CCCl)CCCl)cc12 | 121% | 96.6 | 36.6% | 19.5% | 90 | 12.6% | 84.3% | 17.5% |  | 23.1% | 12.7% | 86.3% | 56.1% | 80.3 | 79.7 | 80.3% |  |  | 65.6%
CCN(CCO)C(Cc1ccccc1)c1ccccc1 (stereo not drawn) | 105% | 96.5 | 102% | 94% | 101 | 108% | 96.3% | 111% | 2.74% (active) |  |  | 98.9% | 109% | 93 | 102 | 109% | 105% | 110% | 97.4%
Cc1c2cc(Cl)c3ccccc3c2c[n+]2ccccc12 | -16.6% (active) | 43.2 | -19.4% (active) | 62% | 93.3 | 92.2% | 90.2% | 62.3% | 35.5% | 1.48% (active) | -11.7% (active) |  | -1.69% (active) | 77.6 | 30.3 |  | -33.2% (active) | 66.6% | 19.9%
O=C1NC(=O)C(=Cc2ccc(OCCCCC3CCCCC3)c(Cl)c2)C(=O)N1 | 89.5% | 95.9 | 77.3% | 81.2% | 94.1 | 104% | 82.7% | 92.8% | 90.1% | 96.5% |  | 97.7% | 101% | 98.8 | 105 | 106% | 105% | 99.9% | 104%
Cc1cc(NC(=O)NCc2ccc(N3C(N)=NC(N)=NC3(C)C)cc2)ccc1S(=O)(=O)F | 34.4% | 53.5 | 33.6% | 80.1% | 45.7 | 89.2% | 77.7% | 24.7% | 55.4% | 42% | 4.98% (active) |  | -4.46% (active) | 10.8 | 39.2 | 67.6% | 68.6% | 64.9% | -51.3% (active)
CCCC[C@H](NC(=O)[C@H]1CCCN1C)C(=O)N(C)[C@H](C[C@@H](OC(C)=O)c1nc(C(=O)N[C@@H](Cc2ccccc2)C[C@H](C)C(=O)OCC)cs1)C(C)C | 52% | 41.3 | 23.6% | 40.2% | 16.4 | 17.5% | -11.7% (active) |  | 11.1% | 14.5% | 6.28% (active) | 16.6% | 20% | 32.7 | 66.5 | 8.32% (active) | 12.6% | 17.2% | 29.7%
Brc1ccc2c(c1)c(-c1nc(-c3c[nH]c4ncccc34)cs1)cn2CCN1CCOCC1 | 80% | 43.5 | 71.5% | 35.8% | 74.1 | 55.2% | 88.7% | 71% | 45.8% | 41.3% | 59.7% |  | 45.6% | 76.9 | 57.3 | 72.9% | 66.8% | 84.8% | 29.5%
CCCCCCCCCCCCNC(c1ccccc1)C(O)c1ccccc1 (stereo not drawn) | 92.8% | 92.6 | 68.5% | 72% | 98.8 | 67.4% |  | 66.8% | 63.1% | 61.7% | -14.3% (active) | 18.3% | 67.9% | 92.9 | 10.5 |  | 106% | 95.8% | 53.7%
N#C[S-].[Au+].c1ccc(CN2[CH-]N(Cc3ccccc3)C(c3ccccc3)=C2c2ccccc2)cc1 | -1.84% (active) | 12.6 | 6.67% (active) | 4.03% (active) | 17.6 | 2.08% (active) | -37.3% (active) |  | 1.1% (active) | 3.58% (active) |  | -16.4% (active) | 12.1% | 36.8 | 19.4 | -6.54% (active) |  | -0.746% (active) | 30.3%
COC(=O)[C@@H](C)C[C@H](Cc1ccccc1)NC(=O)c1cccc([C@@H](C[C@H](C(C)C)N(C)C(=O)[C@@H](NC(=O)[C@H]2CCCCN2C)C(C)C)OC(C)=O)n1 | 26.4% | 34.3 | 17.1% | 41.8% | 58.7 | 30.4% | -0.869% (active) | -28.6% (active) | 7.41% (active) | 11.5% | 8.11% (active) |  | 11.4% | 35.6 | 38.9 | -31.3% (active) | 26.3% | 28.7% | 26.8%
